40 compounds from the supplement of paper PMC9135407 can be followed below.

Where a name gives a salt, the structure may show the parent alone. Unmarked numbers belong to inactive results.

The subject of the assay is primary human hepatic stellate cells (donor 1). Nature of the assay: COL1A1 mRNA fold change vs DMSO (normalised to PSMB2); higher = more COL1A1 expression, active = hit call of the paper. Conditions: 48 h. The procedure:
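Secondary qRT-PCR screen in primary human HSCs (donor 1), 384-well plates, with compounds dispensed in quadruplicate and incubated for 48 h. Cells-to-CT lysates were used for multiplexed TaqMan qPCR of ACTA2 or COL1A1 with PSMB2 as reference. Fold changes versus DMSO come from a linear model (Ct_gene ~ Ct_PSMB2 + plate + chemical). A hit is defined as COL1A1 and ACTA2 FC <0.5 (FDR <0.05) with PSMB2 between 0.2 and 2.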
As to `CCN(CC)CCOc1ccc(Cc2ccccc2)cc1` [DPPE fumarate] (33.3333 µM), the “COL1A1 mRNA fold change” value is 0.51. The result for `CN(C)CCCCC(=O)Nc1ccc(NC(=S)NC(=O)c2ccc(C(C)(C)C)cc2)cc1` [Tenovin-6] (33.3333 µM) reads 0.00938; that for `Cn1cc(C2=C(c3ccc(Cl)cc3Cl)C(=O)NC2=O)c2ccccc21` (33.3333 µM), 2.59.

With `Cc1cccc(Nc2nc(-c3ccncc3)cs2)c1` (11.1 µM), the “COL1A1 mRNA fold change” value is 0.552. With `N=C(N)SCCc1ccc(OCc2ccc([N+](=O)[O-])cc2)cc1` [KB-R7943 mesylate] (33.3333 µM), the “COL1A1 mRNA fold change” value is 0.168 (active).

Turning to `CN(C)C/C=C(/c1ccc(Br)cc1)c1cccnc1` [Zimelidine dihydrochloride] (11.1 µM), the “COL1A1 mRNA fold change” value is 2.1.

In the case of `c1ccc2c(NCCCCCCCNc3c4c(nc5ccccc35)CCCC4)c3c(nc2c1)CCCC3` [bis(7)-Tacrine] (3.33333 µM), the “COL1A1 mRNA fold change” value was 0.0304 (active). For `Cc1ccc2c(c1)c1c3n2CCNC3CCC1` (stereo not given) [Pirlindole mesylate] (20.6667 µM) the value was 0.473. For `CNCc1ccc(-c2cc(-c3nc(-c4ccc(S(=O)(=O)C(C)C)cc4)cnc3N)on2)cc1` (11.1 µM) the value was 0.0438; for `Cc1ccc(NC(=O)c2ccc(CN3CCN(C)CC3)cc2)cc1Nc1nc(-c2cccnc2)cs1` [Masitinib (AB1010, Masivet)] (6.66667 µM), 1.31. The result for `COc1cc2ncn(-c3cc(OCc4ccccc4C(F)(F)F)c(C(N)=O)s3)c2cc1OC` (33.3333 µM) reads 1.1. For `CN(C)CCC(c1ccc(Br)cc1)c1ccccn1` (stereo not given) [Brompheniramine maleate] (33.3333 µM), the “COL1A1 mRNA fold change” value is 0.705. On to `O=C1NCN(c2ccccc2)C12CCN(CCCC(c1ccc(F)cc1)c1ccc(F)cc1)CC2` [Fluspirilene] (14.0333 µM), for which the “COL1A1 mRNA fold change” value is 0.695.

`O=C(Nc1cc(C(F)(F)F)cc(C(F)(F)F)c1)c1cc(Cl)ccc1O` (33.3333 µM): the “COL1A1 mRNA fold change” value was 0.203 (active). The result for `CN1CCN2c3ccccc3Cc3ccccc3C2C1` (stereo not given) [Mianserin hcl] (25.2333 µM) reads 0.529; that for `OCCN1CCN(CCCN2c3ccccc3Sc3ccc(C(F)(F)F)cc32)CC1` (33.3333 µM), 0.0645. For `CC#CCOC(=O)c1c(C)nc2sc3c(c2c1N)CCC(O)C3` (stereo not given) (33.3333 µM) the value was 2.5. The result for `CN1CCN(C2=Cc3ccccc3Oc3ccc(Cl)cc32)CC1` (33.3333 µM) reads 0.416 (active); that for `Cc1cc(C(=O)Nc2cc(Nc3ccc4c(/C=C/c5ccccn5)n[nH]c4c3)ccc2F)n(C)n1` (33.3333 µM), 0.363 (active).

Consider `CN1CCC(CNc2ccc3ncc(-c4cccc(OC(F)(F)F)c4)n3n2)CC1` (6.66667 µM), for which the “COL1A1 mRNA fold change” value is 0.552.

Consider `Cn1cc(CNCC2CCN(c3ncc(C(=O)NO)cn3)CC2)c2ccccc21` [Quisinostat] (33.3333 µM), for which the “COL1A1 mRNA fold change” value was 0.00578. With `CCCCCCCCCCCCCCCCn1cc[n+](Cc2ccccc2)c1C` (11.1 µM), the “COL1A1 mRNA fold change” value is 0.155. The result for `CNCCCC1c2ccccc2C=Cc2ccccc21` [Protryptyline hydrochloride] (22.2333 µM) reads 0.548; that for `CN1CCC(NC(=O)c2cc(-c3c(O)cc(O)cc3Oc3ccc([N+](=O)[O-])cc3)on2)CC1` (33.3333 µM), 1.15; that for `CC(C)NCCCn1c(Sc2cc3c(cc2I)OCO3)nc2c(N)ncnc21` (33.3333 µM), 0.844. The result for `Cc1ccc(NC(=O)C(C)C)cc1C1CCN(Cc2ccc(Oc3ccc(F)c(F)c3)cc2)CC1` (33.3333 µM) reads 0.0966. For `C[C@@H]1CN(CCCn2c3ccccc3c3ccccc32)C[C@H](C)N1` [Rimcazole dihydrochloride] (33.3333 µM) the value was 0.14.

Turning to `O=C(O[C@H]1CN2CCC1CC2)N1CCc2ccccc2[C@@H]1c1ccccc1` [Solifenacin succinate] (33.3333 µM), the “COL1A1 mRNA fold change” value is 0.375 (active). Consider `NC1(c2ccc(-c3nc4ccn5c(=O)[nH]nc5c4cc3-c3ccccc3)cc2)CCC1` (11.1 µM), for which the “COL1A1 mRNA fold change” value is 0.184.

Consider `COc1cc2nc(N3CCCN(C)CC3)nc(NC3CCN(Cc4ccccc4)CC3)c2cc1OC` (3.33333 µM), for which the “COL1A1 mRNA fold change” value was 0.0424 (active). With `COc1ccccc1OCCNCC(O)COc1cccc2[nH]c3ccccc3c12` (stereo not given) [Carvedilol] (33.3333 µM), the “COL1A1 mRNA fold change” value was 0.294. The result for `CN1CCN(Cc2ccc(-c3cnc4[nH]cc(-c5ccc6[nH]ccc6c5)c4c3)cc2)CC1` (6.66667 µM) reads 0.0518 (active). Consider `CCN1CCC(n2cc(CNc3cc(Cl)c4ncc(C#N)c(Nc5ccc(F)c(Cl)c5)c4c3)nn2)CC1` (33.3333 µM), for which the “COL1A1 mRNA fold change” value was 0.124. For the compound `CCN(CC)CCNC(=O)c1c(C)[nH]c(/C=C2\C(=O)Nc3ccc(F)cc32)c1C` (6.66667 µM), the “COL1A1 mRNA fold change” value is 0.664. On to `CSc1ccc2c(c1)C(N1CCN(C)CC1)Cc1ccccc1S2` (stereo not given) [Methiothepin maleate] (33.3333 µM), for which the “COL1A1 mRNA fold change” value was 0.00214. For `Cc1cc(Nc2cc(N3CCN(C)CC3)nc(/C=C/c3ccccc3)n2)n[nH]1` (11.1 µM) the value was 0.343. For `CNC(=O)[C@@H](Cc1ccccc1)N(C)C(=O)[C@@H](Cc1ccc2ccccc2c1)N(C)C(=O)/C=C/CC(C)(C)N` [Tabimorelin] (33.3333 µM) the value was 0.935; for `CCN(CC)CC#CCOC(=O)C(O)(c1ccccc1)C1CCCCC1` (stereo not given) [Oxybutynin chloride] (16.9333 µM), 0.755. With `C[C@]12CC[C@H](O)CC1=CC[C@@H]1[C@@H]2CC[C@]2(C)C(n3cnc4ccccc43)=CC[C@@H]12` [Galeterone] (33.3333 µM), the “COL1A1 mRNA fold change” value is 0.0557.

`O=S(=O)(NCCNC/C=C/c1ccc(Br)cc1)c1cccc2cnccc12` [H-89, Dihydrochloride] (11.1 µM): the “COL1A1 mRNA fold change” value was 0.594.
